PubChem BioAssay (Tox21)
Inconclusive results are not listed. The source made the active and inactive calls. Unless noted, calls come from the whole dose curve; as a rule, active = well fitted curve in the direction sought with a large enough effect in the repeat runs; inconclusive = weak or mixed curves; inactive = no such curve, though single readings can be large; an effect the other way counts as inactive or inconclusive.

Key:
[1] = molecular target: Luciferin 4-monooxygenase (Photinus pyralis) (UniProt P08659); assay: qHTS assay to identify small molecule inhibitors of firefly luciferase (AID 1224835); note: nearly all actives have a fitted effect of over 25% in size; note: potency is the fitted concentration of half-maximal effect
Summary of the method: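 Quantitative HTS format; KM concentrations of both substrates. Purified P. pyralis FLuc activity quantified from luminescence images.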

[2] = molecular target: Nuclear receptor subfamily 1 group I member 3 (Homo sapiens) (UniProt Q14994); assay: qHTS assay to identify small molecule antagonists of the constitutive androstane receptor (CAR) signaling pathway (AID 1224838);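 note: HepG2 cells stably expressing hCAR with CYP2B6 luciferase reporter stimulated by CITCO; nearly all actives have a fitted effect of over 40% in size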; note: potency is the fitted concentration of half-maximal effect
Summary of the method: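 Read-out: ONE-Glo luciferase luminescence after 30 min at room temperature. HepG2-CYP2B6-hCAR double-stable cells, compounds in 15-point titration plus 50 nM CITCO final, 24 h at 37 C/5% CO2.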

[3] = molecular target: Nuclear receptor subfamily 1 group I member 3 (Homo sapiens) (UniProt Q14994); assay: qHTS assay to identify small molecule agonists of the constitutive androstane receptor (CAR) signaling pathway (AID 1224839);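 note: HepG2 cells stably carrying human CAR and a CYP2B6 luciferase reporter; series mostly up to about 92 µM; nearly all actives have a fitted effect of over 15% in size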
Summary of the method: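 Using human hepatoma HepG2 cells engineered with hCAR and a CYP2B6-2.2kb reporter, 15-concentration compound series were incubated 24 h alongside PK11195 at 0.75 uM final, with luminescence quantified afterwards.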

[4] = qHTS assay to identify small molecule antagonists of the estrogen related receptor signaling pathway with the pleiotropic PPARgamma coactivator (PGC) from Tox21 10K library - cell viability counter screen (AID 1224840; active = well fitted cell-killing curve with a large enough effect in the repeat runs, not every such curve was filed as active; note: nearly all actives have a fitted effect of over 40% in size)
Summary of the method: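 Fluorescence read-out of CellTiter-Fluor viability reagent, added after cells had been exposed to compound in DMSO for 17.5 h at 37 C; 30 min development at 37 C/5% CO2. Cells: PGC/ERR line, 2,000/well.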

[5] = molecular target: Thyrotropin receptor (Homo sapiens) (UniProt P16473); assay: qHTS assay to identify small molecule agonists of the thyroid stimulating hormone receptor (TSHR) signaling pathway (AID 1224843; calls by dose curve; note: nearly all actives have a fitted effect of over 45% in size)
Summary of the method: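 Compounds are titrated over 15 concentrations, in triplicate, onto TSHR-HEK293 cells seeded at 800/well. Plates sit 30 min at room temperature before cAMP-d2 and anti-cAMP cryptate are added; signal is read after a further hour.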

[6] = qHTS assay to identify small molecule agonists of the hypoxia (HIF-1) signaling pathway - cell viability counter screen (AID 1224844; calls by dose curve; note: nearly all actives have a fitted effect of over 50% in size; note: potency is the fitted concentration of half-maximal effect)
Summary of the method: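 CellTiter-Glo luminescence read-out, 30 min RT, taken in the same wells as the beta-lactamase HRE reporter assay; HRE-bla ME-180 cells, 0.5% dialyzed FBS, 17 hr compound treatment at 37C, 5% CO2.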

[7] = qHTS assay to identify small molecule agonists of the constitutive androstane receptor (CAR) signaling pathway - cell viability counter screen (AID 1224836); note: nearly all actives have a fitted effect of over 45% in size; note: potency is the fitted concentration of half-maximal effect
Summary of the method: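 Multiplexed viability check: HepG2-CYP2B6-hCAR cells, 15-point compound dosing, 0.75 uM PK11195 final, 23 h at 37 C, CellTiter-Fluor fluorescence.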

[8] = qHTS assay to identify small molecule antagonists of the constitutive androstane receptor (CAR) signaling pathway - cell viability counter screen (AID 1224837); note: nearly all actives have a fitted effect of over 45% in size; note: potency is the fitted concentration of half-maximal effect
Summary of the method: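 Read-out: CellTiter-Fluor fluorescence after 23 hr at 37 C/5% CO2. Cells: HepG2 double-stable for hCAR and CYP2B6-2.2kb. Compounds tested at 15 concentrations in the presence of CITCO, final concentration 50 nM.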

[9] = qHTS assay to identify small molecule agonists of the estrogen related receptor signaling pathway with the pleiotropic PPARgamma coactivator (PGC) from Tox21 10K library (AID 1224842); note: nearly all actives have a fitted effect of over 15% in size
Summary of the method: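 PGC/ERR reporter cells (NTP line) were seeded 2,000 per well, rested 6 h at 37 C/5% CO2, then pin-dosed with compounds in DMSO for 18 h at 37 C; luciferase read by One-Glo luminescence after 30 min at room temperature.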

[10] = qHTS assay to identify small molecule antagonists of the estrogen related receptor signaling pathway with the pleiotropic PPARgamma coactivator (PGC) from Tox21 10K library (AID 1224841; call rule not given here; note: actives are mostly falling curves and most rising ones were filed inactive; nearly all actives have a fitted effect of over 50% in size; note: potency is the fitted concentration of half-maximal effect)
Summary of the method: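 Luminescence read-out (One-Glo luciferase reagent, 30 min at room temperature) from PGC/ERR cells exposed to DMSO-dissolved test compounds for 18 h at 37 C; cells, 2,000 per well, had been preincubated 6 h before compound transfer.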

Measured: Potency

Sequence of Thyrotropin receptor (Homo sapiens) (P16473 whole entry, looked up): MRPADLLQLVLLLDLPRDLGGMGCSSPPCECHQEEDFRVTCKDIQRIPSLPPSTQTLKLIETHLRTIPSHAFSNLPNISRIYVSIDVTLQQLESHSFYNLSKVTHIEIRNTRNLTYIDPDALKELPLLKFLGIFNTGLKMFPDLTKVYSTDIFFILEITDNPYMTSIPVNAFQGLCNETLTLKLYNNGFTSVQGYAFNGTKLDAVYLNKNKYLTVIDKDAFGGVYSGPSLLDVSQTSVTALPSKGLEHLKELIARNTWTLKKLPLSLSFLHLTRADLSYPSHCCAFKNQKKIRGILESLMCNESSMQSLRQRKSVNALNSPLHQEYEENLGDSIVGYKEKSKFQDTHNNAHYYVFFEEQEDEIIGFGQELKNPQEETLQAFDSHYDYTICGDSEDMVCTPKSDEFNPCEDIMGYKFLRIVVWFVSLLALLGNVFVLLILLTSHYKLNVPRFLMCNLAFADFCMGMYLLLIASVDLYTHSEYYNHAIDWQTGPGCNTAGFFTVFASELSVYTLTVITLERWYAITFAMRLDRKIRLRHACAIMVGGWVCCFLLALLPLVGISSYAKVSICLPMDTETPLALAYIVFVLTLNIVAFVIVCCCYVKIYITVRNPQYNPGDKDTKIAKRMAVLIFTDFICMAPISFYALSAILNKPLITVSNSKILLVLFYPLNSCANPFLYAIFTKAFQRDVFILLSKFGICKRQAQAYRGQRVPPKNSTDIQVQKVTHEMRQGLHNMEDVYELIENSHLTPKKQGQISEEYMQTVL
Sequence of Nuclear receptor subfamily 1 group I member 3 (Homo sapiens) (Q14994 whole entry, looked up): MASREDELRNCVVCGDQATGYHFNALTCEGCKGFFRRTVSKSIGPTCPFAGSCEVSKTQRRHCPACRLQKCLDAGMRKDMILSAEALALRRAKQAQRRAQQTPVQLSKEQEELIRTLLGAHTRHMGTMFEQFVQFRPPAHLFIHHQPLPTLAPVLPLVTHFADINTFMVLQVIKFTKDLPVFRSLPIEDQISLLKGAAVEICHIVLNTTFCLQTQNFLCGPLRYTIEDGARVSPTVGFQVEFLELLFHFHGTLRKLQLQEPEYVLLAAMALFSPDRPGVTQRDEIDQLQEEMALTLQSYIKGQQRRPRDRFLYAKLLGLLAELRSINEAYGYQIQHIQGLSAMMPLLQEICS
Sequence of Luciferin 4-monooxygenase (Photinus pyralis) (P08659 whole entry, looked up): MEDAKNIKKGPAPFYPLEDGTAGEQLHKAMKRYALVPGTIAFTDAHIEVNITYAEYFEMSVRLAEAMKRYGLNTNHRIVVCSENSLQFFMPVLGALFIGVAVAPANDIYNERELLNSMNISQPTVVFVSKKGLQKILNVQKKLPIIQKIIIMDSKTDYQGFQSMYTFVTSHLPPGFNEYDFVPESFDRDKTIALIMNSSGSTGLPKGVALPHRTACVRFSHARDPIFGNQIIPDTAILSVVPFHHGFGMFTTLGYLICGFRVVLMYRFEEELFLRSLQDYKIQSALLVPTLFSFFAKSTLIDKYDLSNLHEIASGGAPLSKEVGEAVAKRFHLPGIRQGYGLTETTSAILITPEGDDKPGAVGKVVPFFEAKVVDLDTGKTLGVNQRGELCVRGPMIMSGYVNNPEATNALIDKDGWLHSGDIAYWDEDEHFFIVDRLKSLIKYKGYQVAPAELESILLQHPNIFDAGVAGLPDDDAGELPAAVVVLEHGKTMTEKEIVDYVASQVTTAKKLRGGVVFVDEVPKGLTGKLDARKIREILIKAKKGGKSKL

O=C(CCCCCCC(=O)Nc1ccccc1)NO
active: [2] 3.76 µM | [6] 1.69 µM
inactive: [1] | [3] | [4] | [5]

O=C(O)c1cccnc1C(=O)O
inactive: [1] | [4] | [5] | [6]

C[C@@H]1C[C@H]2[C@@H]3CCC4=CC(=O)C=C[C@]4(C)[C@@]3(F)[C@@H](O)C[C@]2(C)[C@@]1(O)C(=O)CO
inactive: [7] | [8] | [3] | [4]

CCC(=O)OC/C=C/c1ccccc1
inactive: [7] | [8] | [2] | [3] | [4] | [6]

CC1=CC(O)CC(C)(C)C1 (centres undefined)
inactive: [1] | [5] | [6]

CC(C)(C)C(=O)C(Oc1ccc(Cl)cc1)n1ccnc1 (centres undefined)
inactive: [1] | [2] | [3] | [4] | [9]

CCC(C)(O)CCC=C(C)C (centres undefined)
inactive: [1] | [8] | [5] | [6]

CO[C@H]1C=CO[C@@]2(C)Oc3c(C)c(O)c4c(O)c(c5c(c4c3C2=O)=NC2(CCN(CC(C)C)CC2)N=5)NC(=O)/C(C)=C\C=C/[C@H](C)[C@H](O)[C@@H](C)[C@@H](O)[C@@H](C)[C@H](OC(C)=O)[C@@H]1C
active: [7] 53.3 µM | [8] 47.5 µM
inactive: [2] | [3] | [9]

C=CC(C)=CCC=C(C)C
inactive: [1] | [3] | [4] | [6]

Fc1ccccc1[C@@H](F)COC1CCC(Nc2ncnc3[nH]ncc23)CC1 (some centres undefined)
inactive: [1] | [2] | [3] | [5] | [6]

NC(=O)Cn1c(=O)cc(CCN2CCN(c3nccc4sccc34)CC2)c2ccc(F)cc21
inactive: [9] | [6]
active: [1] 44.8 µM | [10] 61.1 µM

C(=C\c1ccccc1)/CN1CCN(C(c2ccccc2)c2ccccc2)CC1
inactive: [7] | [8] | [2] | [4] | [5] | [6]

CNCCCC1c2ccccc2C=Cc2ccccc21
inactive: [1] | [10] | [5]

CC[C@H](NC(=O)c1cc(F)ccc1NS(=O)(=O)c1cccc2cccnc12)c1ccccc1
inactive: [1] | [5]

CCCCN(CCCC)C(=S)SSC(=S)N(CCCC)CCCC
inactive: [7] | [8] | [4] | [5]

CN1CCN(CCCN2c3ccccc3Sc3ccc(S(=O)(=O)N(C)C)cc32)CC1
inactive: [1] | [3] | [9]

CCCc1c(OCCCOc2ccc(OCC(=O)O)cc2)ccc(C(C)=O)c1O
inactive: [7] | [8] | [4] | [10] | [5]

CCOCCn1c(C2CCN(CCc3ccc(C(C)(C)C(=O)O)cc3)CC2)nc2ccccc21
inactive: [1] | [4] | [5] | [6]

CCc1cccc(N(C)C(N)=Nc2cccc3ccccc23)c1
inactive: [8] | [2] | [4] | [5] | [6]

CC[C@@H]([C@H](C)O)n1ncn(-c2ccc(N3CCN(c4ccc(OC[C@@H]5CO[C@@](Cn6cncn6)(c6ccc(F)cc6F)C5)cc4)CC3)cc2)c1=O
inactive: [1] | [3]

CCOC(=O)[C@@H](C)Oc1ccc(Oc2nc3ccc(Cl)cc3o2)cc1
inactive: [7] | [8] | [2] | [4] | [10] | [6]

CCC(C)=O
inactive: [1] | [4] | [9] | [6]
